The source of these data is PubChem BioAssay AID2284118 (EPA ToxCast).

Each structure is given as a SMILES string. Activity calls are given as the source filed them. How the source made its calls: active means hit-call score of the fitted dose curve at least 0.9, where 1 is the maximum; inactive means score below 0.9.

Sequence of human AMPKalpha1 CAMK Kinase, PRKAA1 (gene 5562) (Q13131 whole entry, looked up): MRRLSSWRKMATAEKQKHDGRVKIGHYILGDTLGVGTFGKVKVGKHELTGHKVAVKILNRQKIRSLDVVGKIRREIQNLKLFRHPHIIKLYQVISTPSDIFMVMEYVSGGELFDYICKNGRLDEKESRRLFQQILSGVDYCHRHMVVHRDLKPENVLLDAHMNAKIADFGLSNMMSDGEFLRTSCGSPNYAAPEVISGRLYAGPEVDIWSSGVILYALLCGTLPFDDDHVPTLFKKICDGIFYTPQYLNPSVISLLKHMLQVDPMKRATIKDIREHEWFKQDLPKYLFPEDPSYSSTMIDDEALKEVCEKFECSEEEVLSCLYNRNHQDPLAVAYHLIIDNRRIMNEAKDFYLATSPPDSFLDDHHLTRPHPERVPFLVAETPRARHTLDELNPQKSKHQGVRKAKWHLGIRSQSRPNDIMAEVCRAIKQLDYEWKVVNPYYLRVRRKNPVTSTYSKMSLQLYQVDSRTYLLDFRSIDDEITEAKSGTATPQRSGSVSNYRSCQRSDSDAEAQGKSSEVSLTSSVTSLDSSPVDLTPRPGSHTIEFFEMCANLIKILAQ

The experiment has as its target human AMPKalpha1 CAMK Kinase, PRKAA1 (gene 5562) (UniProt Q13131). Kind of experiment: ERF_KP_ENZ_hPRKAA1: Eurofins (ERF) Enzymatic Radiometric [10 uM ATP] KinaseProfiler LeadHunter Assay for human AMPKalpha1 CAMK Kinase. The method, then: ERF_KP_ENZ_hPRKAA1 is a biochemical, single-readout assay that uses extracted gene-proteins in a cell-free assay. Measurements were taken 0.66 hour after chemical dosing in a 96-well plate. See AMPKalpha1 Human CAMK Kinase Enzymatic Radiometric Assay [10 uM ATP], KinaseProfiler.ERF_KP_ENZ_hPRKAA1 is an assay component calculated from the ERF_KP_ENZ_hPRKAA1 assay. It is designed to measure enzyme activity using a type of enzyme reporter as detected by scintillation counting with radiometry technology.Data from the assay component ERF_KP_ENZ_hPRKAA1 was analyzed at the assay endpoint, ERF_KP_ENZ_hPRKAA1, in the positive analysis fitting direction relative to DMSO as the negative control and baseline of activity. Using a type of enzyme reporter, loss-of-signal activity can be used to understand changes in enzymatic activity as they relate to gene PRKAA1. To generalize the intended target to other relatable targets, this assay endpoint is annotated to the kinase intended target family, where the subfamily is serine/threonine kinase.
AMPK (a1, b1, g1) (h) is incubated with 8 mM MOPS pH 7.0, 0.2 mM EDTA, 200 uM AMP, 100 uM […], 10 mM MgAcetate and [gamma-33P]-ATP (specific activity and concentration as required). The reaction is initiated by the addition of the Mg/ATP mix. […]
Turning to `O=C(/C=C/c1ccc(O)cc1)CC(=O)/C=C/c1ccc(O)cc1`, the concentration at half-maximal activity (AC50) (as a rule, the concentration giving half of the maximal activity seen) was 0.298 nM (active).
